PLK1 PBD inh = blocks phosphopeptide binding to human PLK1 polo-box domain | Potency, µM, for inactives: max response, negative = inhibition, usual class: inhibitors | P53350 | Plk1 PBD binding of FITC phosphopeptide, fluorescence polarization | AID 720504 | 360,000 tested, 2.8% active; also: series mostly up to about 57 µM; nearly all actives have a fitted effect of over 65% in size
DT40 TDP1 CPT = growth inhibition of DT40 Tdp1-/-;hTDP1 cells with camptothecin (screen for TDP1 inhibitors); chicken DT40 Tdp1-/-;hTDP1 cells + 20 nM CPT, ATP luminescence, 48 h; Potency, µM (series often up to 46.2 µM), for the others: top-dose activity change, negative = growth inhibition, most hits filed as inhibitors; 420,000 tested, 12% active; also: nearly all actives have a fitted effect of over 55% in size
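Cell growth measured by CellTiter-Glo luminescence after a minimum 48 h, 37 C compound exposure with 20 nM CPT in Tdp1-knockout DT40 cells stably expressing hTDP1, seeded 400/well; qHTS titration format.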
DT40 TDP1 no CPT = qHTS for Inhibitors of human tyrosyl-DNA phosphodiesterase 1 (TDP1): qHTS in cells in absence of CPT | DT40 Tdp1-/- hTDP1 cells, no CPT, ATP luminescence, 48 h | Potency, µM (doses to about 46.2 µM), without a hit: at the top dose activity change, negative = growth inhibition, actives largely listed as inhibitors | 420,000 tested, 15% active; also: nearly all actives have a fitted effect of over 55% in size
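No-CPT arm: Tdp1-/-;hTDP1 DT40 cells (400/well) plus compounds, incubated ≥48 hr at 37 °C. Readout CellTiter-Glo luminescence.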
KAT2A inh = blocks human GCN5L2 histone acetyltransferase; Q92830; GCN5L2 HAT assay, ThioGlo1 CoA-SH fluorescence; Potency, µM (highest dose often 58.9 µM), without a hit: top-dose activity change, negative = inhibition, most hits filed as inhibitors; 390,000 tested, 0.21% active; AID 504327
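GCN5L2 (20 nM) in 50mM HEPES pH 7.5, 0.1mM EDTA, 0.01% Tween-20 preincubated 15 min with compounds at room temperature. Reaction started with H3(1-25) 75uM, acetyl-CoA 70uM, ThioGlo1 50uM; CoA-thiol fluorescence (Ex340/Em540) read at 0 and 20 min.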
TDP1 inh = TDP1 (human) enzyme inhibition. Potency, µM (doses to about 130 µM), for the others: at the top dose activity change, negative = inhibition, hits mostly inhibitors. recombinant TDP1, AlphaScreen DNA substrate cleavage. Q9NUW8. AID 485290. 350,000 tested, 0.28% active; also: nearly all actives have a fitted effect of over 40% in size
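Here, a 5' biotin and 3' phosphotyrosine-FITC DNA oligonucleotide reports Tdp1 activity: intact substrate bridges AlphaScreen beads, while cleavage leaves a 3' phosphate and drops signal. All incubations at room temperature.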
VDR inh = blocks the human vitamin D receptor; P11473; VDR-SRC2-3 peptide fluorescence polarization, 2 h; Potency, µM, without a hit: max response, negative = inhibition, hits mostly inhibitors; 400,000 tested, 0.93% active
Target sequence (P11473 whole entry, looked up): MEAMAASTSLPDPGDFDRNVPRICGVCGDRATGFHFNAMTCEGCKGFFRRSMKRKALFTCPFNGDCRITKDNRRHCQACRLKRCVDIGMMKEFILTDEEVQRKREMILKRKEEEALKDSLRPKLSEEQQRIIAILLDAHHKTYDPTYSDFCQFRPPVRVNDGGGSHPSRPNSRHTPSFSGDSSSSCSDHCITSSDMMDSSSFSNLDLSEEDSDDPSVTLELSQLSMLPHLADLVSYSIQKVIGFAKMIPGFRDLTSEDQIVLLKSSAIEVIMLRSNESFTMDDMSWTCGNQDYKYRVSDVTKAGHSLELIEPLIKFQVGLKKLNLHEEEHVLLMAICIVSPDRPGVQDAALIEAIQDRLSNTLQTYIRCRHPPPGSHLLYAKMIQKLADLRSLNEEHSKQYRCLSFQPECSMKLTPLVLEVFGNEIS
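Signal is fluorescence polarization, reporting how far test compounds block the interaction of VDR with the SRC2-3 coregulator peptide after a 2 h room-temperature incubation.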
The depositor's hits bear a star. In the library only some 18% were active in any assay of this set; here they are far more common. Calls follow the shape of the dose curve; as a rule, active = well fitted curve in the direction sought with a large enough effect; inconclusive = small, poorly fitted or top-dose-only effect, or another doubt; inactive = no such curve, though single readings can be large; an effect the other way counts as inactive or inconclusive. % is scaled to controls: 0 for no effect and ±100 for the full control effect; potency is read from the fitted curve at half-maximal effect.

What do the screens show for `Cc1c(C(=O)OCC(C)C)[nH]c2c1C(=O)CC(c1ccco1)C2` (stereo not drawn)?
PLK1 PBD inh: -10.3%; DT40 TDP1 CPT: 0.82µM*; DT40 TDP1 no CPT: 0.82µM*; KAT2A inh: -8.7%; TDP1 inh: 2.6%; VDR inh: -14.1%

How did COc1ccc(CN(Cc2cc3cc4c(cc3[nH]c2=O)OCO4)C(=O)NC2CCCCC2)cc1 do in these assays?
PLK1 PBD inh: -5.7%; DT40 TDP1 CPT: 18.4µM*; DT40 TDP1 no CPT: 23.1µM*; KAT2A inh: -1.0%; TDP1 inh: 2.8%; VDR inh: 1.0%

Results for COc1ccc(-c2nc3ncccc3o2)cc1NC(=O)c1cccs1 ?
PLK1 PBD inh: -13.6%; DT40 TDP1 CPT: -19.6%; DT40 TDP1 no CPT: 14.6µM*; KAT2A inh: -0.7%; TDP1 inh: 11.5%; VDR inh: -23.7%

What do the screens show for `CN1CCCN(C(=O)c2c(F)cccc2Cl)CC1`?
PLK1 PBD inh: -9.3%; DT40 TDP1 CPT: -29.7%; DT40 TDP1 no CPT: 21.1%; KAT2A inh: -5.9%; TDP1 inh: 1.8%; VDR inh: -3.4%

What do the screens show for `Fc1ccc(-n2nnnc2-c2cnc(-c3cccs3)nc2C(F)(F)F)cc1`?
PLK1 PBD inh: 0.0%; DT40 TDP1 CPT: 6.51µM*; DT40 TDP1 no CPT: 4.61µM*; KAT2A inh: -18.7%; TDP1 inh: -3.1%; VDR inh: -9.0%

Results for CC(=O)Nc1ccc(NC(=O)C(C)Sc2nnc(-c3cccs3)o2)cc1 (stereo not drawn) ?
PLK1 PBD inh: -3.0%; DT40 TDP1 CPT: -3.2%; DT40 TDP1 no CPT: 9.1%; KAT2A inh: 1.0%; TDP1 inh: 5.1%; VDR inh: -5.0%

What do the screens show for `COc1ccc(-c2cn(CCC(=O)O)c(C)n2)cc1`?
PLK1 PBD inh: 4.9%; DT40 TDP1 CPT: -16.8%; DT40 TDP1 no CPT: -0.4%; KAT2A inh: 1.2%; TDP1 inh: -0.1%; VDR inh: -4.5%

What do the screens show for `S=C(Nc1cccc(Cl)c1)Nc1cccc2cnccc12`?
PLK1 PBD inh: 26.7µM*; DT40 TDP1 CPT: 16.4µM*; DT40 TDP1 no CPT: 18.4µM*; KAT2A inh: -3.1%; TDP1 inh: -1.8%; VDR inh: 70.8µM*

How did O=C(NCCOc1ccccc1Cl)C(=O)NCCOc1ccccc1Cl do in these assays?
PLK1 PBD inh: -1.4%; DT40 TDP1 CPT: 5.4%; DT40 TDP1 no CPT: -24.4%; KAT2A inh: -2.0%; TDP1 inh: 0.0%; VDR inh: -16.2%

What do the screens show for `COc1ccc(C(=O)N2CCC3(CC2)CCN(c2ccccc2)CC3)cc1`?
DT40 TDP1 CPT: inconclusive; DT40 TDP1 no CPT: inconclusive; KAT2A inh: -8.5%; VDR inh: -16.7%

What do the screens show for `COc1ccc(-c2ccc(=O)n(CC(=O)Nc3ccc(N(C)C)cc3)n2)cc1`?
DT40 TDP1 CPT: 0.9%; DT40 TDP1 no CPT: 1.4%; KAT2A inh: 1.2%; TDP1 inh: 8.5%; VDR inh: 15.8%

Results for OCCCn1c(CCCNc2nc(-c3cccc(Br)c3)cs2)nc2cc(Cl)c(N3CCCCC3)cc21 ?
PLK1 PBD inh: -5.9%; DT40 TDP1 CPT: inconclusive; DT40 TDP1 no CPT: 16.4µM*; KAT2A inh: -4.4%; VDR inh: -8.3%

Results for COCCCN(C(=O)c1ccco1)c1nc(-c2ccc(OC)cc2)cs1 ?
PLK1 PBD inh: -27.6%; DT40 TDP1 CPT: 16.4µM*; DT40 TDP1 no CPT: 20.6µM*; KAT2A inh: -2.1%; TDP1 inh: 3.9%; VDR inh: -15.8%

Results for COc1ccccc1C(O)c1nccn1Cc1ccccc1 (stereo not drawn) ?
DT40 TDP1 CPT: -11.8%; DT40 TDP1 no CPT: -2.5%; TDP1 inh: inconclusive; VDR inh: -3.8%

What do the screens show for `COc1ccc(C(=O)NCc2c(C)nn(Cc3ccccc3)c2C)cc1S(=O)(=O)N1CCOCC1`?
PLK1 PBD inh: -15.7%; DT40 TDP1 CPT: 10.3µM*; DT40 TDP1 no CPT: inconclusive; KAT2A inh: -3.6%; TDP1 inh: -0.8%; VDR inh: -1.7%

How did Cc1ccc(C(C)C)cc1NC(=O)Nc1ccc([N+](=O)[O-])cc1 do in these assays?
PLK1 PBD inh: 3.6%; DT40 TDP1 CPT: 4.61µM*; DT40 TDP1 no CPT: 3.66µM*; KAT2A inh: -26.6%; VDR inh: 1.1%

What do the screens show for `O=C(O)/C=C/c1ccc(OCc2cccc(F)c2)cc1`?
PLK1 PBD inh: 29.9µM*; DT40 TDP1 CPT: inconclusive; DT40 TDP1 no CPT: inconclusive; KAT2A inh: -2.4%; TDP1 inh: 0.0%; VDR inh: inconclusive

What do the screens show for `CC(C)C[C@H]1CN([C@@H](CC(C)C)CN2CCC[C@H]2CN2C(=O)C(=O)NC[C@@H]2Cc2ccc(O)cc2)C(=O)C(=O)N1CCc1ccccc1`?
PLK1 PBD inh: -11.2%; DT40 TDP1 CPT: inconclusive; DT40 TDP1 no CPT: inconclusive

How did COc1ccc(-c2cc(C(F)(F)F)n3ncc(C(=O)N4CCCCC4c4cccnc4)c3n2)cc1 (stereo not drawn) do in these assays?
PLK1 PBD inh: -6.2%; DT40 TDP1 CPT: 16.4µM*; DT40 TDP1 no CPT: inconclusive; KAT2A inh: -0.7%; TDP1 inh: 7.2%; VDR inh: -7.7%

How did Cc1ccc(-n2c(SCC(=O)N/N=C/c3c(C)nn(-c4ccccc4)c3C)nc3ccccc3c2=O)cc1 do in these assays?
PLK1 PBD inh: -10.6%; DT40 TDP1 CPT: 20.6µM*; DT40 TDP1 no CPT: inconclusive; KAT2A inh: -7.7%; TDP1 inh: 0.0%; VDR inh: -20.1%

Results for COc1cc(/C=N/Nc2nc3ccccc3[nH]2)cc(OC)c1O ?
PLK1 PBD inh: -12.6%; DT40 TDP1 CPT: 4.11µM*; DT40 TDP1 no CPT: 3.66µM*; KAT2A inh: -6.6%; TDP1 inh: 11.0%; VDR inh: 1.6%

What do the screens show for `COc1cnc(-c2ccccc2)nc1Oc1cccc(C)c1`?
PLK1 PBD inh: -3.1%; DT40 TDP1 CPT: inconclusive; DT40 TDP1 no CPT: inconclusive; KAT2A inh: -24.3%; TDP1 inh: -10.3%; VDR inh: -9.0%

How did Cc1c(C(=O)NCC2COc3ccccc3O2)oc2ccc(S(=O)(=O)N(C)C3CCCCC3)cc12 (stereo not drawn) do in these assays?
PLK1 PBD inh: -6.2%; DT40 TDP1 CPT: inconclusive; DT40 TDP1 no CPT: 14.6µM*; KAT2A inh: -7.4%; TDP1 inh: 4.5%; VDR inh: -5.8%

How did C/C=C/COC(=O)c1[nH]c2c(c1C)C(=O)CC(c1ccco1)C2 (stereo not drawn) do in these assays?
PLK1 PBD inh: inconclusive; DT40 TDP1 CPT: 0.291µM*; DT40 TDP1 no CPT: 0.206µM*; KAT2A inh: -1.7%; TDP1 inh: -10.5%; VDR inh: inconclusive
